In ChEMBL document CHEMBL3988442, “University of Dundee, Small-Polar-MMV Screening Library” (2021) one finds Percent Effect data, which are given here for 11 compounds.

SMILES strings stand for the structures. For some of these results: Entries with a potency or affinity are not part of this list.

What all share (set-up): scale not given: direction of the effect not stated beside the values
Assay [1] concerns the target Protein translocase subunit SecA (Escherichia coli (strain K12)) (UniProt P10408). Put plainly: Assay to Identify E. coli SecA ATPase Inhibitors. The format is functional. The following applies: 30 µM.
Assay [2] addresses T1, Ubiquitin-activating enzyme e1, putative (Leishmania donovani (strain BPK282A1)) (UniProt E9BSI1).
T1 sequence (whole entry): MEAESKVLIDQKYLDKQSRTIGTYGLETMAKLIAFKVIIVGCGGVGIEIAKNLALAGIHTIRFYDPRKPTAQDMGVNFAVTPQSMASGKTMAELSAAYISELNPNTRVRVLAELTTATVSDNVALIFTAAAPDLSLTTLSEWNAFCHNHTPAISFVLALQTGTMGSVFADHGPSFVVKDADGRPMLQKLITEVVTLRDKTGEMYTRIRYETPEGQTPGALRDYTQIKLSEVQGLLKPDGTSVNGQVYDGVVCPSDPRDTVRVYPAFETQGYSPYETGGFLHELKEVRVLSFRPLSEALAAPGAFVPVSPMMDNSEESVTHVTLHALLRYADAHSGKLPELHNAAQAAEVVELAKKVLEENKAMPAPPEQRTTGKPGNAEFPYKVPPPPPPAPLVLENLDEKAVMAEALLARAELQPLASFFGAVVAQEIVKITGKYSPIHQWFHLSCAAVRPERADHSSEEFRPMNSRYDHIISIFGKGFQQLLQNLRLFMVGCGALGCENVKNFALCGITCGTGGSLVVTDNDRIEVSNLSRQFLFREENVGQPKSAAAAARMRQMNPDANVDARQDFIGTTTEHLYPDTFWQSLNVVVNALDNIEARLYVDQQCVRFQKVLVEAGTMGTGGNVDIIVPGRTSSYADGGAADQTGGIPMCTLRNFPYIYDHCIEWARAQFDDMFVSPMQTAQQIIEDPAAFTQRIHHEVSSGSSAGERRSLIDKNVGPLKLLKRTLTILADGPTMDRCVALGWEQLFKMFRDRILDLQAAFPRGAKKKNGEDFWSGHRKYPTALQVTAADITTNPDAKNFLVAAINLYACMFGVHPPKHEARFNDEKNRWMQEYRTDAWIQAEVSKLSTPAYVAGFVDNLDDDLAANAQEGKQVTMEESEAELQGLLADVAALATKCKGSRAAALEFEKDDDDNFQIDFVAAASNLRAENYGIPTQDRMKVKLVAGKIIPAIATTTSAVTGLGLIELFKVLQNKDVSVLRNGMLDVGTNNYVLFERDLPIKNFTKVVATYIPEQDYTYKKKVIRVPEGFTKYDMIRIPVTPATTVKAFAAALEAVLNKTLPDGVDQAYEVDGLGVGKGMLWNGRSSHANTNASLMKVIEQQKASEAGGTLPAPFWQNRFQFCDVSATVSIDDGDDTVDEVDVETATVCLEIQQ
Put plainly: Leishmania donovani Ubiquitin Activating Enzyme (LdE1). The following applies: 30 µM. In kind it is functional.

For assay [3], the target named is AMP-activated protein kinase, AMPK (Homo sapiens) (UniProt P54646+O43741+P54619+Q9UGJ0+Q9Y478+Q13131+Q9UGI9). The experiment in a line: AMP-dependent Kinase enzyme assay. An in vitro enzyme assay that detects ADP turnover that is directly proportional to AMPK activity. This uses naive AMPK that is activated during the assay with MK-8722. The format is functional. As to conditions: 30 µM.

For assay [4], the target named is Sialic acid-binding Ig-like lectin 9 (Homo sapiens) (UniProt Q9Y336). The experiment in a line: Hs-Siglec9 ALPHAscreen SOP 20170721. The following applies: 10 µM.
The test system of assay [5] is Trypanosoma cruzi. Put plainly: Trypanosoma cruzi phosphomannomutase and mannose-1-phosphate guanylyltransferase assay. In kind it is functional. As to conditions: 10 µM.
Assay [6] addresses T2, Arginase-2, mitochondrial (Homo sapiens) (UniProt P78540).
T2 sequence (whole entry): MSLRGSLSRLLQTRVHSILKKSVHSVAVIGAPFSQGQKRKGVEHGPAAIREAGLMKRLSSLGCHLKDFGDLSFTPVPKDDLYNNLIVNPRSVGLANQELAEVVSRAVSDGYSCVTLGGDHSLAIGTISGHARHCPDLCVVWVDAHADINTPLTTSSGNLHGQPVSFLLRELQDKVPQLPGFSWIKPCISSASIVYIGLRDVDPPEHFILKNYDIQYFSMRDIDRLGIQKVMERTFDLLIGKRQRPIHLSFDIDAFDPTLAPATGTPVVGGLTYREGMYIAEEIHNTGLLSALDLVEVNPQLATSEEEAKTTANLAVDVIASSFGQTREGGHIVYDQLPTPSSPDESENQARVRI
Put plainly: in vitro enzyme assay to detect the production of urea directly proportional to the activity of Arginase II. Note: in the data most compounds retested in dose-response had high values. In kind it is functional. The following applies: 33.3 µM.

The target in assay [7] is T3, Proteasome subunit beta (Trypanosoma cruzi) (UniProt O96673).
T3 sequence (whole entry): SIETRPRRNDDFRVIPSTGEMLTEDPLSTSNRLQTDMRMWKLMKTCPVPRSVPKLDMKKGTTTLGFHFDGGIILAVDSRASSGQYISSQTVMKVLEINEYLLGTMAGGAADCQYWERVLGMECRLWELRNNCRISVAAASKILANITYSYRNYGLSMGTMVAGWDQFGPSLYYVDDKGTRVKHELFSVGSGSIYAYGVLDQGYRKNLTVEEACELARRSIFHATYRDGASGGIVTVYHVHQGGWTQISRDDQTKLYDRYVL
The experiment in a line: Trypanosoma cruzi proteasome chymotrypsin-like activity (TcProtChymo) assay. Note: in the data most compounds retested in dose-response had high values. The following applies: 9.37 µM. In kind it is functional.

The species entered for assay [8] is Homo sapiens. The experiment in a line: To identify inhibition of the IFN signalling (Jak-Stat) pathway via expression of an eGFP reporter gene under the control of an IFN-stimulated response element (ISRE) containing MxA promoter. The format is functional. The following applies: 30 µM.
For assay [9], the target named is T4, Tyrosyl-tRNA synthetase, putative (Trypanosoma cruzi (strain CL Brener)) (UniProt Q4DSP6).
T4 sequence (whole entry): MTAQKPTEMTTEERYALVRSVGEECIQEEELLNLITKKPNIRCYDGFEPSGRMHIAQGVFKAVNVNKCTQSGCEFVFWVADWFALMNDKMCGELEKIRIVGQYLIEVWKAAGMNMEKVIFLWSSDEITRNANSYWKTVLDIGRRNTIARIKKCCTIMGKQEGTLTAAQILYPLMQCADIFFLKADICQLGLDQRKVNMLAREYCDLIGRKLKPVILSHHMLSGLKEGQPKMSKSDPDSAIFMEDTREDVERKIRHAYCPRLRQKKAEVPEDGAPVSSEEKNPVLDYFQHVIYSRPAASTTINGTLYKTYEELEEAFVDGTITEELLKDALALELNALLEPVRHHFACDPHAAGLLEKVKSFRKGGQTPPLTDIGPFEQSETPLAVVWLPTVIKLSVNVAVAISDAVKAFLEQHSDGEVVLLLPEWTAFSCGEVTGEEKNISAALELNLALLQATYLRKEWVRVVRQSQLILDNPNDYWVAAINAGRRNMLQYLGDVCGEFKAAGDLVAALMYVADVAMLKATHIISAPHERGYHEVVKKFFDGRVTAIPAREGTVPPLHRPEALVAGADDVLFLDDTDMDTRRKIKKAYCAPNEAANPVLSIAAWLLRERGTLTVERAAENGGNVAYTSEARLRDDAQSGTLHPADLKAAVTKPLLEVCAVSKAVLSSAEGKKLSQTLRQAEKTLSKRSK
The experiment in a line: Trypanosoma cruzi tyrosyl tRNA synthetase (TcYRS) _High Tyrosine SOP. Note: in the data most compounds retested in dose-response had high values. The format is functional. The following applies: 30 µM.

Assay [10] concerns the target T4, Tyrosyl-tRNA synthetase, putative (Trypanosoma cruzi (strain CL Brener)). The experiment in a line: Trypanosoma cruzi tyrosyl tRNA synthetase (TcYRS) SOP. As to conditions: 30 µM. In kind it is functional.
The target of assay [11] is Chromo domain-containing protein 1 (Saccharomyces cerevisiae (strain ATCC 204508 / S288c) (Baker's yeast)) (UniProt P32657). Put plainly: ScCHD-1 Enzyme Inhibition Assay. Note: in the data most compounds retested in dose-response had high values. As to conditions: 30 µM. The format is functional.
Sequence of Chromo domain-containing protein 1 (Saccharomyces cerevisiae (strain ATCC 204508 / S288c) (Baker's yeast)) (P32657 whole entry, the tested form may be a part): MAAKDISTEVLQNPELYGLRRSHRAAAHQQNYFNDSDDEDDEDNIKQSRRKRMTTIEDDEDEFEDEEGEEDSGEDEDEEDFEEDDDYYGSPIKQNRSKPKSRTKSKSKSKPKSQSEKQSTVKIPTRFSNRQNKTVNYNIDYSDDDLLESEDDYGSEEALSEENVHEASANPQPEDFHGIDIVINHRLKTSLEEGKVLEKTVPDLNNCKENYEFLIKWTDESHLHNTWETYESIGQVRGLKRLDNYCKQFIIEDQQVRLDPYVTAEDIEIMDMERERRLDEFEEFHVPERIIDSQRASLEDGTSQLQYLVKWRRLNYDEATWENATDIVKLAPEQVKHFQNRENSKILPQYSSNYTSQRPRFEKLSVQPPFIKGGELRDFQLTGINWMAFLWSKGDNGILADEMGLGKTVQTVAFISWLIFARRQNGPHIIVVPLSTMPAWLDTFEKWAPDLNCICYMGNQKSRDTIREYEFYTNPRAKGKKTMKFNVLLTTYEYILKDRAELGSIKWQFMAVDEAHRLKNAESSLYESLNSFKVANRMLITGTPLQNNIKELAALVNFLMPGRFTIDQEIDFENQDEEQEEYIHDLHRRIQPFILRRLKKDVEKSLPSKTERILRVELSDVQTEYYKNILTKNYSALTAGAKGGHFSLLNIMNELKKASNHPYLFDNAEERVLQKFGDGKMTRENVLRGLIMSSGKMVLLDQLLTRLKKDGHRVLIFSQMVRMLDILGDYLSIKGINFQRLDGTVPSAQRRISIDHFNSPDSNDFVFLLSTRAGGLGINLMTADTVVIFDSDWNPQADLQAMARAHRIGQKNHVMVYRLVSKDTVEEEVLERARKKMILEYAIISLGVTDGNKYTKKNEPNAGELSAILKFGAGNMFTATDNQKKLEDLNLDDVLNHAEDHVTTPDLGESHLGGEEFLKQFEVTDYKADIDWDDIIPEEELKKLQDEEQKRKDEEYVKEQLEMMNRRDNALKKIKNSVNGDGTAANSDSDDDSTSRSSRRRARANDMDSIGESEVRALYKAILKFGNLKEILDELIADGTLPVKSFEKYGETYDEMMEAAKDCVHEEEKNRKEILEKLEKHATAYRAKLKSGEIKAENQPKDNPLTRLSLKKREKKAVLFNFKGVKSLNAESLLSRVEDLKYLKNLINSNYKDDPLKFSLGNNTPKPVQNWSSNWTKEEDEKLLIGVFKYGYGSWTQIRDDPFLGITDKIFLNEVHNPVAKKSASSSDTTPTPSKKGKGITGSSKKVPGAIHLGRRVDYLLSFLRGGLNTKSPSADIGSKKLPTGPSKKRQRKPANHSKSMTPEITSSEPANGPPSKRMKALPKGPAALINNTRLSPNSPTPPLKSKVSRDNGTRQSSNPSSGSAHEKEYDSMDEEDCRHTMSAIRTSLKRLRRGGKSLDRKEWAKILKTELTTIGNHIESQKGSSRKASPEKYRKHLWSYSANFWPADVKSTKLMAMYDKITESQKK

Sequence of Sialic acid-binding Ig-like lectin 9 (Homo sapiens) (Q9Y336 whole entry): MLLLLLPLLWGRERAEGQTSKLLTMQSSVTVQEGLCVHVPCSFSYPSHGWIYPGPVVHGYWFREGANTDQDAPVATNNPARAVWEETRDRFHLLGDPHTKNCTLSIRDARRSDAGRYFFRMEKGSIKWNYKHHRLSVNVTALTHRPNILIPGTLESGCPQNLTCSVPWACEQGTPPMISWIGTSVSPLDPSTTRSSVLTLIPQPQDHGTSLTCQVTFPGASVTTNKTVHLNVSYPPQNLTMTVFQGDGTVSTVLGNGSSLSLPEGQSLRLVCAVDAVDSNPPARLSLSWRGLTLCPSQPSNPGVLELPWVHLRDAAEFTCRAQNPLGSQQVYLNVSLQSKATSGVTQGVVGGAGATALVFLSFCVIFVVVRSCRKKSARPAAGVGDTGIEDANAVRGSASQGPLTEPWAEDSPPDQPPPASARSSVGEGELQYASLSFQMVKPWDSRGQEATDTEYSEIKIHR
Sequence of Protein translocase subunit SecA (Escherichia coli (strain K12)) (P10408 whole entry): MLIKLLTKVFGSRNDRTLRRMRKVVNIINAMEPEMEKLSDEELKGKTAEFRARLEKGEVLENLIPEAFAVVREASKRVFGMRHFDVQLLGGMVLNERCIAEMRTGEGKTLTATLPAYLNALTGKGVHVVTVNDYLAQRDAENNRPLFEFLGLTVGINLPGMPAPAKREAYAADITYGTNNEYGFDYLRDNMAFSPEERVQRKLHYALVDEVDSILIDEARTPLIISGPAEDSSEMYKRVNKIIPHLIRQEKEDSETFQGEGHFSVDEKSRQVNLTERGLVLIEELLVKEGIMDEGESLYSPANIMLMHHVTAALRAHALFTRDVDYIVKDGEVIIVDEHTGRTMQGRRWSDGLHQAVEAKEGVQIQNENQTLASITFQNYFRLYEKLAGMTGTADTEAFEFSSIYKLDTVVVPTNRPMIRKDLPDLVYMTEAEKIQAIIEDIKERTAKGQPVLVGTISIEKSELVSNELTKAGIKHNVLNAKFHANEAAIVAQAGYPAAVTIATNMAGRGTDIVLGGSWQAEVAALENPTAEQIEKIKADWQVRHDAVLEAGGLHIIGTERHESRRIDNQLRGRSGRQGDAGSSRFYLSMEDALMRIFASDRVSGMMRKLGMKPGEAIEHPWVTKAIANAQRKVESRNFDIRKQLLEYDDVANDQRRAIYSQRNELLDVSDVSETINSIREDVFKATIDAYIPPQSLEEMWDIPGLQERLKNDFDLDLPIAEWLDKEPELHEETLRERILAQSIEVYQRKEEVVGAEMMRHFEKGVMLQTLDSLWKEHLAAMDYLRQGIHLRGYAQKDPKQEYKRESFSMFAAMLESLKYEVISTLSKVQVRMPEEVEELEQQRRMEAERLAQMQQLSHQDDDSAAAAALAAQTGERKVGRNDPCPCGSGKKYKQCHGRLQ

On to `O=C(NCC(O)c1ccc(F)c(F)c1)c1cccnc1O` (stereo unspecified), for which the Percent Effect in [1] was -0.608%; in assay [2] it was 13.7%; in [3], 1.02%; in assay [4] it was 2.28%; in assay [5], -0.198%; in [6], -4.39%. For the same compound, the Percent Effect in assay [7] is 24.9%; in assay [8], 3.44%; in assay [9], 10.4%; in assay [10], 21%; in [11] it was -4.53%.
As to `CCO[C@H]1CO[C@@]2(CCCN(Cc3nc(C)cs3)C2)C1`, the Percent Effect in assay [1] is -0.479%; in assay [2] it was 16.4%; in [3], -4.62%; in [4], 9.84%; in assay [5], 3.17%; in [6], -2.4%. Further, the Percent Effect in assay [7] was 7.79%; in assay [8], -0.894%; in assay [9], 8.33%; in [10] it was 18.5%; in [11] it was -4.88%.
Consider `Cn1cccc1C(=O)N1CCC2(CC1)CN(c1ccccn1)CCO2`, for which the Percent Effect was -5.31% in assay [1]; 5.2% in assay [2]; -0.668% in assay [3]; 10.6% in assay [4]; 9.54% in [5]; -55.2% in assay [6]. In addition, the Percent Effect is 5.49% in assay [7]; 6.16% in [8]; -2.15% in assay [9]; -1.24% in [10]; -2.89% in assay [11].
In the case of `Cc1cc(C)n(CC2CCCN2C(=O)c2cccc3[nH]ncc23)n1` (stereo unspecified), the Percent Effect in assay [1] was -2.49%; in [2], -10.8%; in assay [3], -1.43%; in [4], 12.1%; in [5], 7.89%; in [6], -2.77%. The Percent Effect in assay [7] is -4.49%; in assay [8], 7.84%; in assay [9], 5.94%; in assay [10], 15.8%; in assay [11], -3.25%.
Turning to `CC(C)COC(C)C(=O)NCc1ccc(OC(C)C)nc1` (stereo unspecified), the Percent Effect was -1.41% in assay [1]; 15.6% in assay [2]; -0.374% in assay [3]; 1.85% in [4]; 2.84% in [5]; 1.9% in assay [6]. Also, the Percent Effect in assay [7] was 11.1%; in assay [8], -12.7%; in assay [9] it was 8.57%; in assay [10], 25.9%; in [11] it was -24.5%.
As to `Cc1nn(C)c(C)c1NC(=O)CN1CCc2c(nc(C(C)C)n2C)C1`, the Percent Effect was -0.874% in [1]; 8.11% in assay [2]; -7.75% in assay [3]; 18.4% in assay [4]; 7.34% in [5]; 12.9% in assay [6]. The Percent Effect in assay [7] was 7.93%; in [8] it was 22.8%; in assay [9], 5.82%; in assay [10] it was 14.6%; in assay [11], -2.17%.
Turning to `Cc1nc(CO[C@@H]2CN(Cc3cnn(C)c3)[C@@H]3COC[C@@H]32)cs1`, the Percent Effect in assay [1] is -0.847%; in assay [2] it was 13.7%; in [3] it was 1.23%; in assay [4], 4.76%; in assay [5], -2.58%; in [6] it was 1.6%. For the same compound, the Percent Effect in [7] came out at 7.96%; in assay [8] it was 2.98%; in assay [9], 3.12%; in assay [10], 11.1%; in assay [11], 3.26%.
With `CN(C)C(=O)CN1C[C@@H]2CC[C@H](C1)N(C(=O)CCn1cncn1)C2`, the Percent Effect in assay [1] was -2.58%; in [2] it was 5.41%; in assay [3], -3.51%; in assay [4], 3.26%; in assay [5], -1.16%; in [6], -0.952%. In addition, the Percent Effect in [7] was 2.76%; in assay [8] it was -15.8%; in assay [9], 6.88%; in [10] it was 9.76%; in [11] it was -3.62%.
Regarding `Cn1cccc1CN1CCC2(CCCN(C(=O)Cc3cccnc3)C2)C1` (stereo unspecified), the Percent Effect in [1] is -2.25%; in assay [2] it was 0%; in assay [3] it was -2.27%; in assay [4], -5.33%; in assay [5] it was -2.07%; in assay [6] it was -4.52%. In addition, the Percent Effect was 1.39% in assay [7]; 2.23% in assay [8]; -2.12% in assay [9]; -6.41% in assay [10]; -7.07% in assay [11].
As to `CN1CCCC1CNC(=O)CCCOc1ccc(F)cc1` (stereo unspecified), the Percent Effect is -1.24% in assay [1]; 0% in [2]; 7.48% in [3]; 11.7% in [4]; 4.7% in assay [5]; -3.83% in assay [6]. The Percent Effect in [7] is 0.835%; in assay [8] it was -4.13%; in [9], 4.41%; in assay [10], 7.32%; in assay [11], -3.92%.
With `Cn1cnnc1C1CCCN(C(=O)NCCNc2ccccn2)C1` (stereo unspecified), the Percent Effect in [1] is -5.92%; in assay [2], 18.2%; in assay [3], 3.59%; in assay [4], 4.46%; in assay [5], 0.881%; in assay [6], 6.53%. Besides, the Percent Effect in assay [7] is 9.78%; in assay [8], 4.54%; in [9], 7.62%; in assay [10], 18.8%; in [11], -9.77%.
